Screens as filed in PubChem.
CYP2C19 inhib – human CYP2C19 inhibition | inhibition, % at 5 µM | CYP2C19 Supersomes, luciferin-H EGE luminescence, 30 min | P33261 | actives 21% (n = 96,000);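 active means CYP2C19 inhibition above a set limit at 5 µM in the primary screen, cut at about 50% in these data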;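 further: plate controls were negative control wells for no effect and 2.5 mM tranylcypromine positive control for full effect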
CYP2C19 act – increases human CYP2C19 enzyme activity; AID 1025; P33261; recombinant CYP2C19, luciferin-H EGE luminescence; active compounds read high; 0 = fully inhibited enzyme, 1 = untreated enzyme; 96,000 tested, under 10 active; activation factor at 5 µM;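 active means activation factor of at least 2 at 5 µM in the primary screen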;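 further: 0 = wells with 2.5 mM tranylcypromine and 1 = vehicle-only wells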
CYP2C9 inh – human CYP2C9 inhibition; P11712; CYP2C9 Supersomes, luciferin-H conversion, luminescence; inhibition, % at 5 µM; actives 20% (n = 96,000);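 active means blocking of liver enzyme CYP2C9 beyond about 50% at 5 µM, limit read from the data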
Target sequence (P11712 whole entry, looked up): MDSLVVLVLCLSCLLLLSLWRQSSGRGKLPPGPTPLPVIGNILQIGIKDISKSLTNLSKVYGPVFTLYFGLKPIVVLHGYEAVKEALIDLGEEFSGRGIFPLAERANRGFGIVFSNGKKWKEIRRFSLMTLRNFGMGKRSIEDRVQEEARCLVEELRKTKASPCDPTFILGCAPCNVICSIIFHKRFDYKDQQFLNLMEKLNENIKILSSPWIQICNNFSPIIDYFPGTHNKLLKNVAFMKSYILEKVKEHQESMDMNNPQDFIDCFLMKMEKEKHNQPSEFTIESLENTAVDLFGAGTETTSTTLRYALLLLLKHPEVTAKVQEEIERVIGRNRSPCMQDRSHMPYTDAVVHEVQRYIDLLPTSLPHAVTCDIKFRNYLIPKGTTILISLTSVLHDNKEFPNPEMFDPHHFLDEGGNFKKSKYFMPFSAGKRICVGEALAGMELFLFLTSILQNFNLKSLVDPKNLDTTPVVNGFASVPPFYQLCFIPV
PTK2B oligo ant – Pyk2 (human) oligomerization antagonism; z-score (the deposit names both 25 µM and 10 µM); actives 0.83% (n = 99,000); Q293 cells, Pyk2 FERM NanoBiT luminescence; active compounds read low;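 active means Z-score of -3 or lower, scaled per plate to the spread of control and sample wells; inactive means z-score above -3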;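 further: negative z-score means lost luminescence so less FERM oligomerization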
CYP2C9 act – activators of human CYP2C9; P11712; recombinant CYP2C9, luciferin-H conversion, luminescence; active compounds read high; factor 1 = untreated enzyme, 0 = blocked; activation factor at 5 µM; actives 1.4% (n = 96,000);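 active means activation factor of 2 or more for CYP2C9 at a 5 µM dose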;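 further: 0 = sulfaphenazole-blocked wells and 1 = vehicle-only wells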
* hit, by the source's call; x = no result shown. Rows were chosen to be rich in hits. Some 28% of all compounds tested hit in one or more screens of this group.

SMILES	CYP2C19 inhib	CYP2C19 act	CYP2C9 inh	PTK2B oligo ant	CYP2C9 act
N#Cc1ccccc1CN1C(=O)S/C(=C/c2cccn2-c2ccc(C(=O)O)cc2)C1=O	2	1	22	-3.2*	0.8
CCC(C)N1C(=O)C2C(C(=O)Nc3cccc(OC)c3)C3C=CC2(O3)C1C(=O)NC1CCCCC1C (stereo not drawn)	8	0.9	12	-0.77	0.9
O=S1(=O)CC(O)C(Nc2ccccc2Cl)C1 (stereo not drawn)	17	0.8	-17	1.1	1.2
C=CCNC(=O)c1cccc(C(F)(F)F)c1	10	0.9	5	0.57	1
CCOc1ccc(CCNC(=O)Cn2c(=O)oc3ccccc32)cc1OCC	84*	0.2	62*	0.24	0.4
C=CCNC(=S)N/N=C/c1ccc(-c2cc(Cl)ccc2Cl)o1	9	0.9	-69	-3.4*	1.7
Cc1cc(NCCCn2ccnc2)n2nc(C)c(-c3ccc(Cl)cc3)c2n1	90*	0.1	89*	-0.65	0.1
CCc1ccc(OCC(=O)NNC(=O)CSc2ncnc3sc(C)c(C)c23)cc1	8	0.9	-13	2.8	1.1
Cc1oc(-c2ccccc2)cc1C(=O)Nc1ccc(N(C)C)cc1	-7	1.1	1	-0.3	1
CN(C)S(=O)(=O)c1ccc(C(=O)Oc2cc(=O)[nH]c3ccccc23)cc1	14	0.9	12	-0.78	0.9
Cc1cc(SCC#N)n2nc(C)c(-c3ccc(Cl)cc3)c2n1	10	0.9	28	-0.27	0.7
c1ccc(OCCOc2ncnc3ccccc23)cc1	60*	0.4	25	0.69	0.7
Cc1ccc(CNC(=O)c2nc3nc(C)cc(C)n3n2)cc1	-18	1.2	-14	0.48	1.1
O=C(O)Cn1c(C(F)(F)F)nc2ccccc21	-4	1	-7	-0.19	1.1
Cc1ccc(C)c2[nH]c(=O)c(C(c3nnnn3Cc3ccccc3)N3CCc4ccccc4C3)cc12 (stereo not drawn)	85*	0.1	73*	1.3	0.3
CCOC(=O)N1CCC(Nc2c(N3CCN(c4cccc(C(F)(F)F)c4)CC3)c(=O)c2=O)CC1	6	0.9	58*	-0.14	0.4
Cc1nc2ccc3[nH]snc3c2n1	1	1	16	-0.11	0.8
FC(F)(F)c1cccc(Cn2nnnc2-c2cc(Cl)cc(Cl)c2)c1	89*	0.1	62*	-1	0.4
Cc1cc(C(=O)N/N=C/c2cccs2)no1	x	x	x	-1.4	x
Cc1noc(C)c1COC(=O)COc1cccc2c1OC(C)(C)C2	77*	0.2	68*	-0.16	0.3
Cc1ccc(OCc2ccc(C(=O)Nc3nccs3)o2)cc1	4	1	12	0.22	0.9
Cc1ccc2c(c1)nnn2C1CCN(S(C)(=O)=O)CC1	31	0.7	12	3.8	0.9
Cn1c(C(O)c2ccc(Cl)cc2)nc(Cl)c1Cl (stereo not drawn)	91*	0.1	15	-0.37	0.9
COCC(=O)N/N=C(\C)CC(=O)Nc1ccccc1C(N)=O	21	0.8	0	0.09	1
CCNC(=O)COC(=O)c1ccc(S(=O)(=O)N2CCCCCC2)cc1	5	1	34	3.7	0.7
SMILES	CYP2C19 inhib	CYP2C19 act	CYP2C9 inh	PTK2B oligo ant	CYP2C9 act
COc1ccccc1CNC(=O)C(CC(C)C)NS(=O)(=O)c1ccc2c(c1)oc(=O)n2C (stereo not drawn)	-2	1	0	x	1
COc1ccc(-c2csc(Nc3ncccc3C)n2)cc1OC	7	0.9	22	0.12	0.8
Cc1ccc(Cn2nnc3c(=O)[nH]c(C4CCCN(C(=O)Nc5ccc(F)cc5F)C4)nc32)cc1 (stereo not drawn)	40	0.6	54*	-1	0.5
O=C1NCCCC1C(=O)N1CCN(C(=O)C2CCCNC2=O)CC1 (stereo not drawn)	-17	1.2	-10	x	1.1
CC(CN1CCOCC1)OC(=O)c1ccc2c(c1)OCCO2 (stereo not drawn)	18	0.8	0	1.7	1
O=C(CCCc1ccccc1)NCc1cn2ccsc2n1	31	0.7	6	x	0.9
COC(=O)c1ccccc1NC(=O)C1CCN(S(=O)(=O)c2cc(C)ccc2OC)CC1	86*	0.1	88*	-1.8	0.1
CCCCOCCCNC(=O)c1ccc(OCC)cc1	14	0.9	5	-0.44	0.9
COc1ccc(-c2ccc(-c3noc(-c4cccs4)n3)c(OC)n2)cc1	13	0.9	60*	-0.3	0.4
O=C(O)c1cccc(S(=O)(=O)N2CCSCC2)c1	-18	1.2	-21	0.06	1.2
CC(=O)Nn1cnc2c(c1=O)C1(CCCC1)Cc1ccccc1-2	88*	0.1	62*	-0.41	0.4
N#Cc1cccc(NC(=O)c2nc(-c3ccccc3)n(-c3ccccc3)n2)c1	39	0.6	28	-2.6	0.7
COc1cccc(OCc2nc3ccccc3[nH]2)c1	100*	0	65*	x	0.4
COC(=O)Nc1ccc(OC)c(OC)c1	9	0.9	10	-0.15	0.9
CCC(C)NC(=O)COc1ccc(S(=O)(=O)N2CCOCC2)cc1 (stereo not drawn)	-6	1.1	6	0.62	0.9
Cc1oc(C)c2c(=O)ccc3c(c12)OC(N)=C(C#N)C3c1ccc(F)cc1 (stereo not drawn)	50*	0.5	35	0.3	0.7
COc1ccccc1-c1nc(-c2ccc(Br)o2)no1	28	0.7	-28	x	1.3
C=CCSc1nc(O)c(CC)c(=O)n1C(C)CC (stereo not drawn)	63*	0.4	31	-1.1	0.7
Cc1nc(S(=O)(=O)c2ccc(Cl)cc2Cl)nc2c1CCC2	26	0.7	-38	-0.83	1.4
O=C1C(=C2CCCCC2)SC(=S)N1Cc1ccco1	60*	0.4	49	0.75	0.5
COc1cc(-c2nc3cnccn3c2Nc2c(C)cccc2C)ccc1O	99*	0	53*	-0.2	0.5
O=C(NCc1ccco1)c1cnn2c(C(F)F)cc(-c3ccccc3)nc12	1	1	58*	-0.62	0.4
CCOC(=O)c1[nH]c(C)c(C(=O)N2CCN(c3cccc(Cl)c3)CC2)c1C	68*	0.3	88*	-0.17	0.1
CCCSc1nc(N)nc(-c2cccs2)c1C#N	40	0.6	73*	-2.5	0.3
Cc1noc2ncnc(Sc3c(Cl)cccc3Cl)c12	97*	0	52*	-1	0.5
Cc1ccc(-c2csc(N(C)C(=O)c3c(C)nn(-c4ccccc4)c3Cl)n2)cc1	44	0.6	74*	-2	0.3
COC(=O)c1ccc(-c2ccco2)n1Cc1nc(-c2ccc(OC)c(OC)c2)oc1C	14	0.9	44	-0.57	0.6
O=C(CCCn1c(=S)[nH]c2ccccc2c1=O)N1CCCCC1	81*	0.2	34	0.06	0.7
